Compound activity as filed in PubChem.
Hits are enriched below; roughly 2.9% of the tested compounds scored in any of these assays.
p53null 39C kill: selectivity test: cytotoxicity in p53 null cells, nonpermissive temperature. AID 904. H1299 p53-null (neo) cells, 39C, ATPlite viability, 24 h. 55,000 compounds, 0.97% hits. Potency, µM (titrated, usually from 46.1 µM), for the others: at the highest dose activity, negative = cell killing, most hits filed as cytotoxic;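 further: potency means the concentration at half of the fitted maximal effect; 0% = DMSO only and -100% = full killing by 100 µM tamoxifen; nearly all actives have a fitted effect of over 50% in size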
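Temperature-shift cytotoxicity format: compound titrations on p53-null or A138V-expressing H1299 cells held 24 hr at 39C, cell ATP then measured, AC50 from Hill model.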
p53null 32C kill: p53 null cell cytotoxicity, permissive temperature; Potency, µM (top dose mostly 46.1 µM), for inactives: top-dose activity change, negative = cytotoxicity, actives largely listed as cytotoxic; H1299-neo p53 null cells, ATP luminescence, 24 h, 32C; 55,000 compounds, 0.62% hits; AID 903;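 further: potency means the concentration at half of the fitted maximal effect; 0% = DMSO only and -100% = full killing by 100 µM tamoxifen; nearly all actives have a fitted effect of over 55% in size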
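Overnight 37C seeding (600 cells/well) of H1299-neo preceded a 24 hr, 32C exposure to compounds up to 46 uM. ATP levels, read by luminescence after 20 min at RT, indicated surviving cells.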
FH mod: Identification of activators of human fumarate hydratase by quantitative high-throughput screening; Fumarate hydratase, mitochondrial (Homo sapiens), P07954; FH coupled MDH/diaphorase resazurin fluorescence, 15 min; Potency, µM (top dose mostly 79.9 µM), for the others: top-dose activity change, negative = inhibition, actives largely listed as inhibitors; 54,000 compounds, 0.22% hits; further: potency means the concentration at half of the fitted maximal effect; on the % scale 0 is the no-effect control and ±100 the full control effect; the screen sought activators but most active calls are inhibition curves; nearly all actives have a fitted effect of over 45% in size
Target sequence (P07954 whole entry, looked up): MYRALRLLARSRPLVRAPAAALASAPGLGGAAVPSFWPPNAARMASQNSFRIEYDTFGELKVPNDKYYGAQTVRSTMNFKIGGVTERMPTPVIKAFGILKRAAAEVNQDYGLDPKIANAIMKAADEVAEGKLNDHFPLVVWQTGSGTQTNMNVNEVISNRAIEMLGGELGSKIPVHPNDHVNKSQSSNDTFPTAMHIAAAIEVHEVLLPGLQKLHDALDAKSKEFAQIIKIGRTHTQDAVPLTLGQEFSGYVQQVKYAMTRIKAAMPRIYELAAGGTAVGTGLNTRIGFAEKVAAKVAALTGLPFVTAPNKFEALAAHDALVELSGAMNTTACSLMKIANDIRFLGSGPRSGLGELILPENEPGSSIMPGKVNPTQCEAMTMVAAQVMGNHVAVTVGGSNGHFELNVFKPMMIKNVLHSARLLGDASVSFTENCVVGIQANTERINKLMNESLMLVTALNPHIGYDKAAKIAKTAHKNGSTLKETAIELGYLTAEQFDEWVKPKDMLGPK
DRV1 agonist: agonists of human resolvin D1 receptor DRV1 (GPR32) | CHO-K1 GPR32 beta-arrestin PathHunter luminescence, 90 min; zero percent set by DMSO-only wells | activation, % at 76.9 µM | 48,000 compounds, 2.5% hits | AID 1346428;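 active means activation of at least 60% and not above a set upper limit, about 1 call in 100 departs from these limits; inconclusive means activation of 40% to 60%, or above that upper limit; inactive means activation under 40%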; further: 0% is about no effect
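CHO-K1 cells stably expressing ProLink-tagged GPR32 and Enzyme Activator-tagged beta-arrestin were seeded at 2,500 cells/well overnight, exposed to compounds for 90 min at 37 °C, then read by beta-Gal complementation chemiluminescence after 1 h detection reagent.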
* = called active by the depositor; ? = inconclusive; . = not tested or not shown; [ ] = another dose, or the depositor's remark. Unless noted, the call rests on the fitted dose curve; in most records, active means well fitted curve in the direction sought with a large enough effect; inconclusive means small, poorly fitted or top-dose-only effect, or another doubt; inactive means no such curve, though single readings can be large; an effect the other way counts as inactive or inconclusive.

SMILES	p53null 39C kill	p53null 32C kill	FH mod	DRV1 agonist
O=C(NCCCN1CCN(c2ccccc2F)CC1)c1cc2c(s1)-c1ccccc1OC2	32µM*	7%	-18%	7
Cc1cccc(N2CCN(C(=O)CCCCn3c(=O)[nH]c4ccsc4c3=O)CC2)c1C	7%	18%	-14%	62*
CC[C@@H]([C@H](C)O)n1ncn(-c2ccc(N3CCN(c4ccc(OC[C@@H]5CO[C@@](Cn6cncn6)(c6ccc(F)cc6F)C5)cc4)CC3)cc2)c1=O	.	.	-2%[53.3 µM]	68*
CCc1nn(CC(=O)NCc2ccccc2)c(=O)c2cccn12	25µM*	-7%	2%	-5
Cc1ccc(-c2nc3n(n2)C(=O)CC(c2ccc(C)cc2)S3)cc1 (stereo unspecified)	-11%	-8%	-4%	-9
COc1ccc(Nc2oc(-c3ccc(COc4ccccc4)o3)nc2C#N)cc1	?	-7%	-19%	?
CNC(=O)c1ccc2cc([C@@]3(O)CCn4cncc43)ccc2c1	.	.	4%	.
CSc1nc2c([nH]c3ccccc32)c(=O)n1-c1ccc(F)cc1	5%	-18%	-27%	?
COc1ccc(Cl)cc1C1CC(=O)Nc2cc3c(cc21)OCCO3 (stereo unspecified)	?	8%	-10%	-10
Cc1ccc(S(=O)(=O)c2cnc(SCC(=O)Nc3ccc4c(c3)OCCO4)[nH]c2=O)cc1Cl	?	0%	-22%	11
Cc1ccc(-n2ncc3c(N4CCCCC4)ncnc32)cc1	6.3µM*	1.6µM*	25%	?
CNc1nnc(-c2ccc(N(C)C)cc2)s1	7.9µM*	8.9µM*	.	.
Cc1nn(C(C)C(=O)NC2CCCCC2)c(=O)c2c1sc1ccccc12 (stereo unspecified)	13µM*	-26%	3%	-9
CCC1Oc2ccc(C)cc2N(CC(=O)NCc2ccc(OC)cc2)C1=O (stereo unspecified)	-13%	0%	2%	64*
COc1ccc(C(=O)n2c(C)c(Cc3cccc(O[C@@H](C)C(=O)O)c3)c3cc(OC(F)(F)F)ccc32)cc1	.	.	-12%	.
COc1ccc(C2=C(Nc3ccc(C)cc3C)c3ccccc3C2=O)cc1	5%	17%	.	-20
CCCS(=O)(=O)c1ncc(Cl)c(C(=O)N(Cc2ccccc2)Cc2ccco2)n1	?	22µM*	-19%	-16
Cc1ccc(OC(=O)c2cc(-c3ccc4c(c3)OCCO4)on2)c(C)c1	32µM*	20µM*	-13%	-20
CCN(CC)CCNC(=O)Nc1ccc2c(c1)N(Cc1ccccc1)C(=O)c1ccccc1S2	18µM*	13%	-6%	-25
COc1ccc(-c2cc(C(F)(F)F)nc(SCC(=O)NC(C)c3ccccc3)n2)cc1 (stereo unspecified)	3%	-8%	0%	106*
OCC(CO)(CO)NCC(O)Cn1c2ccc(Cl)cc2c2cc(Cl)ccc21 (stereo unspecified)	.	.	-14%	.
COc1ccc(CCNC(=O)c2ccc3[nH]c(C)c(C)c3c2)cc1OC	22%	7%	?	113*
CCCOc1ccc(CN2C(=O)C(=O)c3cccc(C)c32)cc1	?	67%	-7%	-59
Cn1ncc(Cl)c1-c1cc(C(=O)N[C@H](CN)Cc2ccc(F)c(F)c2)sc1Cl	.	.	1%	.
O=C(Nc1cccc(NC(=O)c2cccnc2Cl)c1)c1ccco1	13%	2%	.	.
SMILES	p53null 39C kill	p53null 32C kill	FH mod	DRV1 agonist
CCN1C(=O)c2ccccc2Sc2ccc(NC(=O)Nc3ccc(C(C)=O)cc3)cc21	-5%	-2%	-20%	5
COc1ccccc1C(=O)Oc1c(Sc2ccccc2)c(C)nn1C(C)(C)C	13µM*	?	-40%	-8
Cc1cc(O)c2c(O)c3c(O)cccc3cc2c1	.	.	-13%[53.3 µM]	108*
COC(=O)CC(C)(O)CC(=O)OCc1ccc(O[C@@H]2O[C@H](CO)[C@@H](O)[C@H](O)[C@H]2O)cc1 (stereo partly specified)	.	.	-1%[53.3 µM]	.
Cc1ccc(-c2nc3n(n2)Cc2ccccc2-3)cc1	?	8.9µM*	.	.
Fc1cccc(NCc2cccn2-c2nnc(N3CCOCC3)s2)c1	-8%	-11%	-10%	66*
CC1CC(O)/C=C/C(O)C(O)CC(=O)Cc2c(Cl)c(O)cc(O)c2C(=O)O1 (stereo unspecified)	.	.	-1%[53.3 µM]	.
COc1cc(C(=O)OC[C@@]2(O)CO[C@@H](O[C@H]3[C@H](Oc4ccc(C(=O)O)cc4OC)O[C@H](CO)[C@@H](O)[C@@H]3O)[C@@H]2O)ccc1O	.	.	-10%[20.6 µM]	.
O=C(Nc1ccc2oc(=O)ccc2c1)c1cc2ccccc2o1	-10%	-6%	.	.
C[C@@H]1C(=O)O[C@H]2[C@H]1CC[C@@]1(C)C(=O)C=C[C@](C)(O)[C@H]21	.	.	1%	.
CCc1c(Cl)c(O)c(Cl)c(O)c1C(=O)O[C@H]1[C@H](O)[C@H](OC)[C@H](OC/C2=C\C=C\C[C@H](O)/C(C)=C\[C@H](CC)[C@@H](O[C@@H]3OC(C)(C)[C@@H](OC(=O)C(C)C)[C@H](O)[C@@H]3O)/C(C)=C/C(C)=C/C[C@@H]([C@@H](C)O)OC2=O)O[C@@H]1C	.	.	-3%[53.3 µM]	.
O=C(Nc1ccccn1)c1cc2ccccc2o1	5µM*	4µM*	.	.
CCOc1ccc(N(CC)C(=O)c2cc3c(s2)-c2ccc(Cl)cc2SC3)cc1	10µM*	-5%	-22%	-13
Cc1c(Cl)ccc2sc(N3CCN(C(=O)C(C)C)CC3)nc12	6%	-5%	-21%	?
CCCCCCC[N+](CC)(CC)CCCCc1ccc(Cl)cc1	.	.	2%[53.3 µM]	87*
COC(=O)c1ccc(C2C=C(c3ccc(Cl)cc3)Nc3nc4ccccc4n32)cc1 (stereo unspecified)	10µM*	10µM*	-25%	-8
C=CC(C)(O)CC/C=C(/C)C(=O)OC1C(OC2OCC(OC3OC(CO)C(O)C(O)C3O)C(OC3OCC(O)C(OC4OC(C)C(O)C(O)C4O)C3O)C2O)COC(OC(=O)C23CCC(C)(C)CC2C2=CCC4C5(C)CCC(OC6OC(CO)C(OC7OC(CO)C(O)C(OC8OCC(O)C(O)C8O)C7O)C(O)C6O)C(C)(C)C5CCC4(C)C2(C)CC3O)C1O (stereo unspecified)	.	.	7%[13.5 µM]	.
CCCCN1C(=O)C(O)(CC(=O)c2ccc(C(C)(C)C)cc2)c2ccccc21 (stereo unspecified)	20µM*	56%	?	-5
COc1ccc(Nc2oc(-c3ccc(COc4cccc(C)c4)o3)nc2C#N)cc1	-8%	-15%	-9%	97*
CC(O)C(C)n1ncn(-c2ccc(N3CCN(c4ccc(OCC5COC(Cn6cncn6)(c6ccc(Cl)cc6Cl)O5)cc4)CC3)cc2)c1=O (stereo unspecified)	.	.	-13%	.
CCc1ccc(C2CC(=O)Nc3cc4c(cc32)OCO4)cc1 (stereo unspecified)	3%	14%	-6%	72*
O=C(c1cc2c(cc1F)OC(c1ccc(F)cc1)(c1ccc(Cl)cc1Cl)O2)N1CCOCC1 (stereo unspecified)	.	.	-6%	.
CCCCS(=O)(=O)NC(Cc1ccc(OCCCCC2CCNCC2)cc1)C(=O)O (stereo unspecified)	.	.	9%	.
CCn1cc2nc(SCc3cccc(C)c3)n(CCc3ccccc3)c(=O)c2n1	23%	37%	40µM*	3
Cc1ccc(NS(=O)(=O)c2ccc(-n3cccn3)cc2)c(Br)c1	4%	11%	-13%	72*
